Screening results deposited in PubChem BioAssay by National Center for Advancing Translational Sciences (NCATS).
Rows were chosen to be rich in hits. Some 10% of all compounds tested hit in one or more screens of this group.
G9a inh – blocks human histone lysine methyltransferase G9a. Q96KQ7. G9a H3K9 monomethylation, AlphaScreen, 2 h. Potency, µM (series often up to 102 µM), for the others: top-dose activity, negative = inhibition, usual class: inhibitors. 350,000 tested, 8.8% active; also: % is scaled to controls: 0 for no effect and ±100 for the full control effect; nearly all actives have a fitted effect of over 75% in size
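Step 1: enzyme (final 20 nM) with compound, 15 min RT. Step 2: substrate peptide 500 nM and SAM 20 uM, 2 h RT. Step 3: anti-H3K9me1 antibody and AlphaScreen beads, 10 min, then plate read.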
GLS inh – inhibitors of human glutaminase (GLS); 410,000 tested, 0.21% active; AID 624170; Potency, µM (series often up to 45.5 µM), for inactives: at the top dose activity change, negative = inhibition, hits mostly inhibitors; GLS enzymatic activity, qHTS titration; also: % is scaled to controls: 0 for no effect and ±100 for the full control effect
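hKGA in 45 mM KH2PO4 pH 8.2, 0.02% Tween-20 with pin-transferred compounds; 1 mM L-glutamine (stock) plus glutamate oxidase/HRP/Amplex Red coupling added. Fluorescence read initially and after 30 min at RT.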
JMJD2A Tudor – JMJD2A Tudor domain (human) inhibition | O75164 | AlphaScreen JMJD2A-Tudor / H3K4me3 peptide binding | Potency, µM (top dose mostly 114 µM), for the others: top-dose activity change, negative = inhibition, most hits filed as inhibitors | 390,000 tested, 4.4% active; also: % is scaled to controls: 0 for no effect and ±100 for the full control effect; nearly all actives have a fitted effect of over 50% in size
L3MBTL1 inh – inhibitors of human L3MBTL1; Q9Y468; AlphaScreen L3MBTL1–H3K9me1 peptide binding; Potency, µM (doses to about 57.1 µM), without a hit: top-dose activity, negative = inhibition, usual class: inhibitors; 230,000 tested, 0.66% active; also: % is scaled to controls: 0 for no effect and ±100 for the full control effect; nearly all actives have a fitted effect of over 60% in size
Target sequence (Q9Y468 whole entry, looked up): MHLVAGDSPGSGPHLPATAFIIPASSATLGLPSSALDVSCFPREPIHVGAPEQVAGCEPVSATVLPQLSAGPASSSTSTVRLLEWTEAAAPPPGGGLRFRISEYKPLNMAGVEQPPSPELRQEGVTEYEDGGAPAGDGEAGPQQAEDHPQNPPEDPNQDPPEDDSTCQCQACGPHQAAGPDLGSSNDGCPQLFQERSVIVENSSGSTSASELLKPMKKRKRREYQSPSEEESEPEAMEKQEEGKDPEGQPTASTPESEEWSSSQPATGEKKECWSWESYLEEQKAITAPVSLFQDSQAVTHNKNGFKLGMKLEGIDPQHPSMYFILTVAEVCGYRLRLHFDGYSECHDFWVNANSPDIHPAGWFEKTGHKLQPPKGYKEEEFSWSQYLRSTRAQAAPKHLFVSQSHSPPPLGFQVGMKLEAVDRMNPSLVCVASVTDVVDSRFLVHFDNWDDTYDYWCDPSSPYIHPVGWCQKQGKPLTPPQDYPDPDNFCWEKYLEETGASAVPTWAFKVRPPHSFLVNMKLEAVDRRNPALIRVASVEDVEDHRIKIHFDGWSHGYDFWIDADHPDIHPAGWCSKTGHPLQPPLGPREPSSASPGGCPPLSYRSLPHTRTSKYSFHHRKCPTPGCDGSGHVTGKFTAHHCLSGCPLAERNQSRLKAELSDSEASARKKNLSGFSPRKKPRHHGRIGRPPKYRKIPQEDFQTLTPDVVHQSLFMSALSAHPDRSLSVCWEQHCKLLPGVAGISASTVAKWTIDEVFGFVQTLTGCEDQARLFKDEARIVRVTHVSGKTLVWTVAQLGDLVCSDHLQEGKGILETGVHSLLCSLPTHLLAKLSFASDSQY
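L3MBTL1 50 nM + b-AHA-H3(1-15)K9me1 75 nM, 30 min RT; compound added, 30 min RT; streptavidin donor/Ni-chelate acceptor beads 10 ug/mL each final, 30 min RT dark; AlphaScreen read.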
HP1b binding inh – HP1-beta chromodomain-methylated histone interaction inhibition | P83916 | AlphaScreen HP1-beta / biotin-H3K9me3 peptide binding | Potency, µM (doses to about 114 µM), for the others: top-dose activity change, negative = inhibition, actives largely listed as inhibitors | 390,000 tested, 0.56% active | AID 540317; also: nearly all actives have a fitted effect of over 70% in size
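Compound inhibition of the preformed complex between 50 nM HP1-beta and 50 nM biotinylated H3K9me3 peptide was read by AlphaScreen. Buffer was PBS pH 7.4 with 0.01% Tween-20. Incubations ran 30 min at room temperature, with 10 ug/mL donor/acceptor beads.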
BAZ2B block – BAZ2B (human) inhibition; AID 504333; Potency, µM (series often up to 114 µM), without a hit: top-dose activity change, negative = inhibition, most hits filed as inhibitors; 360,000 tested, 4.4% active; AlphaScreen BAZ2B-H3K14Ac peptide displacement; also: % is scaled to controls: 0 for no effect and ±100 for the full control effect; nearly all actives have a fitted effect of over 60% in size
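AlphaScreen displacement of biotin-H3(5-23)K14Ac peptide (50 nM final) from BAZ2B (50 nM final) in PBS pH 7.4, 0.01% Tween-20; complex preformed 30 min RT, then compounds (top 110 uM) 30 min RT, beads 20 min dark.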
* = called active by the depositor; [ ] = dose if it differs, or a comment. Calls follow the shape of the dose curve; as a rule, active = well fitted curve in the direction sought with a large enough effect; inconclusive = small, poorly fitted or top-dose-only effect, or another doubt; inactive = no such curve, though single readings can be large; an effect the other way counts as inactive or inconclusive. Potency is read from the fitted curve at half-maximal effect.

Cc1ccc(-c2csc(NC(CO)c3nc4ccccc4n3CCOCCO)n2)cc1 (stereo not drawn) was read as GLS inh 9%, JMJD2A Tudor inconclusive and HP1b binding inh -4%.
Screening C[C@]12CC[C@@H]3c4cc(O)c(O)cc4CC[C@H]3[C@@H]1CC[C@@H]2O returned G9a inh 8.9µM*, GLS inh 8.9µM*, JMJD2A Tudor 13µM*, HP1b binding inh inconclusive and BAZ2B block inconclusive.
Cn1c(-c2ccccc2)c(P(=S)(c2ccccc2)c2ccccc2)c2ccccc21 was read as JMJD2A Tudor -15%.
Screening COc1ccccc1CNC(=O)C(NS(=O)(=O)c1ccc2c(c1)oc(=O)n2C)C(C)C (stereo not drawn) returned G9a inh -3%, GLS inh -4%, JMJD2A Tudor -6%, HP1b binding inh 46% and BAZ2B block -2%.
`Cc1ccc(/C=C2\C(=O)NC(=O)N(Cc3ccccc3Cl)C2=O)o1` gave G9a inh 13µM*, GLS inh 16%, JMJD2A Tudor -14%, L3MBTL1 inh -25%, HP1b binding inh 17% and BAZ2B block 32µM*.
For COc1cc(Br)c(CNCCc2ccc3c(c2)OCO3)cc1OC the results were G9a inh 8.9µM*, GLS inh 0%, JMJD2A Tudor 25µM*, L3MBTL1 inh -7%, HP1b binding inh inconclusive and BAZ2B block inconclusive.
For O=C(O)CP(=O)(O)c1ccc(Cl)cc1 the results were G9a inh 50µM*, GLS inh -12%, JMJD2A Tudor 40µM*, L3MBTL1 inh 0%, HP1b binding inh 29% and BAZ2B block -36%.
`CCn1ccnc1CN1CCCC(C(=O)c2cc(F)ccc2OC)C1` (stereo not drawn) gave G9a inh 7.1µM*, GLS inh 5%, JMJD2A Tudor -21%, L3MBTL1 inh -2%, HP1b binding inh -11% and BAZ2B block -39%.
Screening ClC1=C(Cl)[C@]2(Cl)[C@@H]3[C@@H]4C[C@@H]([C@H]5O[C@@H]45)[C@@H]3[C@@]1(Cl)C2(Cl)Cl returned GLS inh 6%[99.4 µM].
`COC[C@H]1OC(=O)c2coc3c2[C@@]1(C)C1=C(C3=O)[C@@H]2CCC(=O)[C@@]2(C)C[C@H]1OC(C)=O` gave G9a inh 5µM*, GLS inh 31%, JMJD2A Tudor -5% and HP1b binding inh 25%.
Screening CCOP(=O)(CN(CC)CCNP(=O)(OCC)OCC)OCC returned G9a inh 50µM*, GLS inh -2%, JMJD2A Tudor inconclusive, L3MBTL1 inh 6%, HP1b binding inh 17% and BAZ2B block 12%[57.1 µM].
Screening Nc1ccc([N+](=O)[O-])cc1O returned GLS inh 41%[99.4 µM].
For Cc1cc(N2CCCCC2)ccc1C=C1C(=O)N(C)C(=S)N(C)C1=O the results were G9a inh 16µM*, GLS inh -13%, JMJD2A Tudor inconclusive, L3MBTL1 inh -18%, HP1b binding inh inconclusive and BAZ2B block 35µM*.
For Cc1ccc(/C=C2\C(=O)NC(=O)N(CCc3ccc(F)cc3)C2=O)o1 the results were G9a inh 3.2µM*, GLS inh 2%, JMJD2A Tudor -24%, L3MBTL1 inh inconclusive, HP1b binding inh 27% and BAZ2B block -8%.
For COc1cccc(CNCCc2c[nH]c3ccccc23)c1OC the results were G9a inh inconclusive, GLS inh -13%, JMJD2A Tudor 3%, HP1b binding inh 28% and BAZ2B block -16%.
